Measured values: ChEMBL document CHEMBL1157539, “Thousands of chemical starting points for antimalarial lead identification” (Nature, 2010)

How the values were obtained:
Type in all cases: functional
[1] = system: Plasmodium falciparum; assay: GSK_TCMDC: Inhibition of Plasmodium falciparum 3D7 in whole red blood cells, using parasite LDH activity as an index of growth. Test compounds present at 2uM
[2] = system: Plasmodium falciparum; assay: GSK_TCMDC: Inhibition of Plasmodium falciparum Dd2 in whole red blood cells, using parasite LDH activity as an index of growth. Test compounds present at 2uM
[3] = system: HepG2; assay: GSK_TCMDC: Percent inhibition of human HepG2 cell line. Test compounds present at 10uM.

SMILES	Inhibition [1] [%]	Inhibition [2] [%]	Inhibition [3] [%]
CCN1CCN(c2cc(C)c3cc(NC(=O)C=Cc4cccc(OC)c4OC)ccc3n2)CC1	99	38	18
Oc1ccc2nc(NCCCc3ccccc3)nc(NCCc3ccccc3)c2c1	99	88	31
COc1cc2nc(N(C)CC3COc4ccccc4O3)nc(N)c2cc1OC.Cl (configuration not stated)	94	26	11
Cc1ccc2nc(C)cc(N/N=C/c3ccccc3[N+](=O)[O-])c2c1	100	100	5
CCOC(=O)NC1=NC(C)(C)N(OCc2ccc(Cl)c(Cl)c2)C(NC(=O)OCC)=N1	98	4	65
COCn1ncc2cc(-c3cccc(NC(=O)c4csc(NC(C)=O)n4)c3)ccc21	89	68	0
CCNc1cc(C(=O)N[C@@H](Cc2ccccc2)[C@H](O)CN[C@@H](C)c2ccccc2)cc(N2CCCC2=O)c1	98	96	7
O=C(Nc1ccc(OC2CCN(Cc3ccccc3)C2)c(Cl)c1)c1ccco1.O=C(O)C(F)(F)F (configuration not stated)	95	94	13
CCc1cn2c3c(cc(C(=O)N[C@@H](Cc4cc(F)cc(F)c4)[C@H](O)CNC4CC4)cc13)N(C)S(=O)(=O)CC2.O=CO	100	99	3
CCOc1cc2c(cc1OCC)C(c1cc(OC)c(O)cc1Cl)NCC2 (configuration not stated)	100	97	15
Cc1cccc(OC2CCN(c3ncc(C(=O)NCCCN4CCCC4=O)cc3Cl)CC2)c1	96	95	7
Cc1cccc2nc(-c3cccc(-c4ccc(NC(=O)Nc5ccsc5)cc4)c3)[nH]c12	100	99	27
CC(Cc1ccc(OCCN2CCN(c3ccc(Cl)cc3)CC2)cc1)NCC(O)c1cccc(C(F)(F)F)c1.Cl (configuration not stated)	99	96	97
O=C(NCCCN(Cc1ccc(F)cc1)c1ccccn1)C(c1cc2ccccc2o1)N1CCN(C(c2ccccc2)c2ccccc2)CC1 (configuration not stated)	97	53	14
COc1cc2c(cc1OC)-c1cc(=Nc3c(C)cc(C)cc3C)n(C)c(=O)n1CC2.Cl	92	29	14
Cn1nc(-c2ccc(NC(=O)Nc3ccc4ccccc4c3)c(F)c2)c2cnc(NCCN3CCOCC3)nc21.O=C(O)C(F)(F)F	93	3	62
COc1ccc(C2CC(=O)C3=C(C2)NC(C)=C(C(=O)OC2CCCC2)C3c2cccc(O)c2)cc1OC (configuration not stated)	100	98	8
COc1ccc2nccc([C@@H](O)CN3CCC(NCc4ccc5nsnc5c4)CC3)c2c1.O=C(O)C(=O)O	95	64	12
Cc1ccc(CNC(=O)[C@H](Cc2ccccc2)Nc2cc(C)nc(NCC3CCCCC3)n2)cc1.O=C(O)C(F)(F)F	100	89	0
CC(C)Sc1nc2c(c(=O)n1CCc1ccccc1)C1(CCCC1)Cc1ccccc1-2	100	88	0

SMILES	Inhibition [1] [%]	Inhibition [2] [%]	Inhibition [3] [%]
COc1ccc(-c2nnc(Sc3ccc(C#N)c([N+](=O)[O-])c3)n2CC(C)C)cc1	97	78	3
Cc1cc(NC(=O)c2cccs2)ccc1OC1CCN(Cc2ccc(C#N)cc2)C1.O=C(O)C(F)(F)F (configuration not stated)	82	61	13
Cl.OCCNc1nc(Nc2ccc(F)cc2)nc2ccccc12	94	73	10
COc1ccc(CNC2CCN(C)CC2)cc1-c1ccc(S(=O)(=O)NCCN2CCCC2)s1.O=C(O)C(F)(F)F	90	1	2
CN1CCN(c2ccnc3ccc(NC(=O)Nc4ccc(-c5ccncc5)c(C#N)c4)cc23)CC1	100	99	32
CN(Cc1ccccc1)C1CCN(c2cc(NC(=O)c3cccc(F)c3)ccn2)CC1.O=C(O)C(F)(F)F	93	3	2
CCOC(=O)c1ccc(NC(=O)N(Cc2ccc(-c3ccc(CN4CCNCC4)cc3)cc2)C2CCN(Cc3ccccc3)CC2)cc1.O=C(O)C(F)(F)F	100	93	14
Cc1cccc2nc(-c3cccc(-c4cccc(CNCCCN5CCCC5=O)c4)c3)[nH]c12.O=C(O)C(F)(F)F	100	76	9
Cc1cccc2nc(-c3ccc(-c4ccc(C(=O)NCCN5CCCC5)cc4)cc3)[nH]c12	100	77	25
CCOc1cc(C(=O)Nc2cccnc2)ccc1-c1nc2cc(Cl)c(Cl)cc2[nH]1	100	70	9
CCC(C)c1ccc(NC(=O)Nc2ccnc3ccccc23)cc1.Cl (configuration not stated)	98	42	27
Fc1ccc2[nH]c(-c3cccc(-c4ccc(CN5CCN(c6ccncc6)CC5)cc4)c3)nc2c1.O=C(O)C(F)(F)F	100	67	39
Cc1cc2nc(-c3ccc(C(=O)NCCCc4ccccc4)cc3)[nH]c2cc1C	91	5	7
Cc1cccc2[nH]c(-c3cc(-c4cccc(Cl)c4)cnc3N)nc12.O=C(O)C(F)(F)F	100	99	32
COc1ccc2nc(-c3ccccc3)cc(N/N=C/c3ccc([N+](=O)[O-])cc3)c2c1	100	100	89
Clc1cc(Nc2ncnc3sc(C#C[C@H]4CCCN4)cc23)ccc1OCc1cccnc1Cl.O=C(O)C(F)(F)F	100	93	9
CCCCCCCCCn1c(NCc2cc(Cl)ccc2O)nc2ccccc21	97	92	13
O=C(Cn1c(CCc2cccc(F)c2F)cc(=O)c2ccccc21)N(Cc1ccc(-c2ccc(C(F)(F)F)cc2)cc1)C1CCN(CCN2CCOCC2)CC1.O=C(O)C(O)C(O)C(=O)O	100	41	53
CC(=O)Nc1nnc(SCc2c(C)cc(C(C)(C)C)cc2C)s1	98	91	3
CCN(CCCN1CCCCC1)c1cc(C)nc(Nc2ccc(Cl)cc2)n1.Cl	100	82	23

SMILES	Inhibition [1] [%]	Inhibition [2] [%]	Inhibition [3] [%]
COc1ccc2nccc([C@@H](O)CN3CCC(NC(=O)C(c4cc5ccccc5o4)N4CCN(c5ccc(F)cc5)CC4)CC3)c2c1 (some centres not stated)	100	98	15
O=C1Nc2cccc3c2C1(CCCN1CCC(c2c[nH]c4cc(C(F)(F)F)ccc24)CC1)CCC3 (configuration not stated)	89	37	91
N#Cc1ccc(CN2CCC(Oc3ccc(NC(=O)c4ccco4)cc3Cl)C2)cc1.O=C(O)C(F)(F)F (configuration not stated)	95	95	13
COc1cc(NC(=O)Nc2ccc(Br)cc2C(=O)Nc2ccc(Br)cc2)cc(OC)c1OC	99	98	0
Cc1ccc(Nc2nccc(NCC(O)c3cccc(C(F)(F)F)c3)n2)cc1 (configuration not stated)	99	74	19
Cc1cc(F)ccc1N(c1nc(-c2cc(Cl)ccc2Cl)cs1)C1CCNC1.O=C(O)C(F)(F)F (configuration not stated)	99	3	19
CNC(=O)c1ccc2nc(-c3ccc(-c4ccccc4)cc3)n(CC3CCN(CC4CCCC4)CC3)c2c1.O=C(O)C(F)(F)F	84	36	13
CC(=NO)C1=C(O)C(c2ccccc2)N(c2ccccc2)C1=O (configuration not stated)	99	23	12
COC(=O)C(Cc1ccccc1)C(CSCc1ccc(OC)cc1)C(=O)N[C@@H](C(=O)OC(C)(C)C)c1ccc(C(C)(C)C)cc1 (some centres not stated)	93	44	0
NC1CCCN(Cc2cccc(-c3cccc(-c4nc5ccccc5[nH]4)c3)c2)C1.O=C(O)C(F)(F)F (configuration not stated)	100	61	24
COc1ccc(CNCc2ccc(F)cc2)cc1-c1ccc(OC)c(S(=O)(=O)NCCN2CCCC2)c1.O=C(O)C(F)(F)F	100	88	24
N#Cc1ccc(-c2ccc(C(=O)NCCCCN3CCC(c4cn(CCCO)c5ccccc45)CC3)cc2)cc1	98	56	31
O=C(/C=C/c1ccc(Cl)cc1)NCCCCCN1CCN(C(=O)Nc2ccc(Cl)c(C(F)(F)F)c2)CC1	94	5	18
CO/C(=C\C=C\c1cc2cc(Cl)c(Cl)cc2[nH]1)C(=O)NCC(C)(C)CN(C)C	81	27	35
COC(=O)c1cccc(CNCc2cccc(-c3ccc(-c4nc5cccc(C)c5[nH]4)s3)c2)c1.O=C(O)C(F)(F)F	100	65	0
O=C(O)C(F)(F)F.O=c1[nH]ccc2nc(N[C@@H]3CCNC3)nc(Nc3cccc(S(=O)(=O)N4CCOCC4)c3)c12	90	98	0
Cc1ccc2[nH]c(C)cc(=NN=Cc3cccc(F)c3)c2c1	99	99	6
CCNc1cc(C(=O)N[C@@H](Cc2ccccc2)[C@H](O)CNC(C)CCCC(C)C)cc(N2CCCS2(=O)=O)c1.O=CO (some centres not stated)	99	98	2
CN1CCC(NCc2cccc(-c3cnc(NCc4ccccc4)nc3)c2)CC1.O=C(O)C(F)(F)F	100	67	12
